Screening data (PubChem)
CYP2C19 act: human CYP2C19 activators, primary screen, biochemical, luminescence. recombinant CYP2C19, luciferin-H EGE luminescence; hits give high values; 0 = fully inhibited enzyme, 1 = untreated enzyme. Cytochrome P450 2C19 (Homo sapiens), P33261. 96,000 tested, under 10 active. activation factor at 5 µM;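 active = activation factor of at least 2 at 5 µM in the primary screen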
Target sequence (P33261 whole entry, looked up): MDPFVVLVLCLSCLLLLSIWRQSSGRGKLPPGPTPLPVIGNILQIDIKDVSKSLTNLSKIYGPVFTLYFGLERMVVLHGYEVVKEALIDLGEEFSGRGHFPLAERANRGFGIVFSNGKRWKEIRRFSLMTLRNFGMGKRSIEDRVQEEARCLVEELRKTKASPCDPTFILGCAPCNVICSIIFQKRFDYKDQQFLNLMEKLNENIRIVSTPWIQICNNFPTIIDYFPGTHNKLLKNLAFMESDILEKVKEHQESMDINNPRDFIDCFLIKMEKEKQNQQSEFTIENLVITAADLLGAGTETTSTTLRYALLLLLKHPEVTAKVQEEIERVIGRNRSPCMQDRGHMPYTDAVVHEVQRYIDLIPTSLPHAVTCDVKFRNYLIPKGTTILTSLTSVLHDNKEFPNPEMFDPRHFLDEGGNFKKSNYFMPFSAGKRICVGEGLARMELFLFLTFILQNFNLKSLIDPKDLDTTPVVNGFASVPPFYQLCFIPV
sEH inhibitor: soluble epoxide hydrolase inhibitors, primary screen, biochemical, human sEH. Bifunctional epoxide hydrolase 2 (Homo sapiens), P34913. AID 707, 2007. recombinant human sEH enzymatic activity assay. inhibition, % at 2 µM. hit rate 0.34% among 91,000; in the data active = inhibition above about 80%
CYP2C19 inh: blockers of cytochrome P450 2C19 activity – biochemical, luminescence, ADME assay, primary screen; P33261; CYP2C19 Supersomes, luciferin-H EGE luminescence, 30 min; inhibition, % at 5 µM; hit rate 21% among 96,000;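 active = CYP2C19 inhibition above a set limit at 5 µM in the primary screen, cut at about 50% in these data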
CYP2C9 inhib: blockers of cytochrome P450 2C9 activity – biochemical, luminescence, ADME assay, primary screen | P11712 | CYP2C9 Supersomes, luciferin-H conversion | inhibition, % at 5 µM | hit rate 20% among 96,000;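 active = blocking of liver enzyme CYP2C9 beyond about 50% at 5 µM, limit read from the data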
sEH act: soluble epoxide hydrolase activators, primary screen, biochemical, human sEH; Bifunctional epoxide hydrolase 2 (Homo sapiens), P34913; purified human sEH enzymatic activity, activator screen; activation, % at 2 µM; hit rate 0.04% among 91,000; in the data active = activation above about 37%
CYP2C9 activ: human CYP2C9 activators, primary screen, biochemical, luminescence; recombinant CYP2C9, luciferin-H conversion; hits give high values; factor 1 = untreated enzyme, 0 = blocked; Cytochrome P450 2C9 (Homo sapiens), P11712; activation factor at 5 µM; hit rate 1.4% among 96,000;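 active = activation factor of 2 or more for CYP2C9 at a 5 µM dose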
A number is an active result; n = inactive; x = not tested or not shown. Compounds with a hit are over-represented: about 27% of the library has one in this group of screens.

SMILES | CYP2C19 act | sEH inhibitor | CYP2C19 inh | CYP2C9 inhib | sEH act | CYP2C9 activ
COc1ccc(OC)c(C2SCCN2S(C)(=O)=O)c1 (stereo unspecified) | n | n | n | n | n | n
COc1ccc(-c2nc(C#N)c(NCCc3ccccc3)o2)cc1OC | n | n | 80 | 93 | n | n
CN(c1ccc(C(=O)NCc2ccncc2)cc1)S(C)(=O)=O | n | n | n | n | n | n
NC(=O)NC(=O)COC(=O)CCCc1c[nH]c2ccccc12 | n | n | n | n | n | n
CCCS(=O)(=O)N1CCCC(C(=O)NCCCN2CCN(c3ccccc3F)CC2)C1 (stereo unspecified) | n | n | n | n | n | n
O=C(NC1CCCCC1)C(c1ccc2ncccc2c1)N(Cc1ccccc1)C(=O)c1ccc2c(c1)OCCO2 (stereo unspecified) | n | n | 80 | 67 | n | n
COc1ccc(NC(=O)Nc2ccc(N(C)C)cc2)cc1 | n | n | 86 | n | n | n
Cc1nc(SCC(=O)c2cc3ccccc3oc2=O)c(C#N)c(C)c1C(=O)Nc1ccccc1 | n | n | n | 51 | n | n
O=C(COC(=O)c1ccc(S(=O)(=O)NCc2ccco2)cc1)NCC1CCCCC1 | n | n | n | 57.6 | n | n
O=C(COc1ccccc1Cl)N1CCN(c2ccc([N+](=O)[O-])c(N3CCOCC3)c2)CC1 | n | n | n | 85 | n | n
O=C(NCc1ccccc1)c1c(O)c2cccc3c2n(c1=O)CCC3 | n | n | n | n | n | n
CC#CCCC(=O)N1C=Cc2ccccc2C1C#N (stereo unspecified) | n | n | 66.3 | n | n | n
Cn1c(SCC(=O)N2CCN(c3cccc(Cl)c3)CC2)nnc1-c1ccncc1 | n | n | n | n | n | n
CC1=C(C(=O)OCc2ccc3c(c2)OCO3)C(c2ccc(F)cc2)NC(=O)N1 (stereo unspecified) | n | n | n | 52 | n | n
Cc1ccc2cc(CCNC(=O)c3ccc4c(c3)OCO4)c(=O)[nH]c2c1C | n | n | n | 60 | n | n
Cc1ccc(S(=O)(=O)N2CCC(C(=O)NCCc3ccc(S(N)(=O)=O)cc3)CC2)cc1 | n | n | n | n | n | n
COc1ccc(C(=O)Oc2ccc(=O)n(-c3ccccc3)n2)cc1 | n | n | n | n | n | n
Oc1ccccc1-c1cc(-c2ccco2)[nH]n1 | n | n | n | 51 | n | n
CN(C)S(=O)(=O)c1ccc(N2CCCC2)c(C(=O)NC(c2ccccc2)c2ccccc2)c1 | n | n | n | 54 | n | n
CCOc1ccc2c(C)c(C)c(=O)oc2c1OCC | n | n | 50.8 | n | n | 2.5
CCOC(=O)c1sc(SCC(=O)Nc2ccc(N(C)C)cc2)nc1N | n | n | 69.0 | 56.9 | n | n
CCN(CC)C(=O)N1CCN(S(=O)(=O)c2ccc(C)c(C)c2)CC1 | n | n | 98.0 | n | n | 2.2
Cc1ccc(CN2CCN(CC(=O)NCc3ccc(Cl)cc3)C2=O)cc1 | n | n | n | n | n | n
COc1ccc(C)cc1S(=O)(=O)N1CCN(c2cccc(C(F)(F)F)c2)CC1 | n | n | 98 | n | n | n
COC(=O)CSc1nc(C)cc(Oc2ccccc2)n1 | n | x | 86.3 | n | x | n
SMILES | CYP2C19 act | sEH inhibitor | CYP2C19 inh | CYP2C9 inhib | sEH act | CYP2C9 activ
COC(=O)C1=C(C)N(C)C(=O)NC1c1ccc(C)cc1 (stereo unspecified) | n | n | 54 | n | n | n
O=C(O)C1CSC2(c3ccc4c(c3)OCCO4)CCC(=O)N12 (stereo unspecified) | n | n | n | n | n | n
Cc1ccc(S(=O)(=O)N(C)CC(=O)N2CCN(c3ccccn3)CC2)cc1 | n | n | n | n | n | n
O=C(CSc1nnc(C2CC2)n1-c1ccccc1)Nc1ccc(N2CCOCC2)cc1 | n | n | n | n | n | n
N#CC1=C(N)N(c2ccccc2)C(=O)C1 | n | n | n | n | n | n
CCNc1nc(N)nc(Oc2ccc(OCCOc3ccc(Cl)cc3Cl)nn2)n1 | n | n | 94.0 | 80.4 | n | n
O=C(Nc1sc2c(c1C(=O)NCc1cccnc1)CCCC2)c1ccco1 | n | n | 78 | 95 | n | n
Cc1cccc(-c2nc(CSCC(=O)NCc3cccs3)c(C)o2)c1 | n | n | n | n | n | n
Cc1cc(Cl)ccc1NC(=S)Nc1cccnc1 | n | n | 54.0 | n | n | n
Cc1ccc(Cn2nc(C)c(NC(=O)C3CC3)c2C)cc1 | x | n | x | x | n | x
Cc1ccc(C2C(C#N)=C(N)Oc3c2c(=O)n(C)c(=O)n3C)cc1 (stereo unspecified) | n | n | n | 56 | n | n
Cc1ccc(C(C(=O)NC(C)(C)C)N(C(=O)c2csnn2)c2ccccc2F)o1 (stereo unspecified) | n | n | n | n | n | n
Cc1[nH]nc(-c2ccc(O)c(C)c2O)c1Oc1ccccc1 | n | n | 100 | 100 | n | n
COC(=O)c1ccc(CSCC(=O)Nc2cc(OC)cc(OC)c2)o1 | n | n | n | 64 | n | n
CCOC(=O)c1[nH]c(COC(=O)C2CC(=O)N(Cc3ccccc3)C2)c(C(=O)OCC)c1C (stereo unspecified) | n | n | n | 59.5 | n | n
CC(C)c1cc(C(F)(F)F)n2nc(C(=O)Nc3ccc4c(c3)OCO4)cc2n1 | n | n | n | n | n | n
CCC(C)(C)n1nnnc1CN(Cc1cccs1)Cc1cc2cc(OC)ccc2[nH]c1=O | n | x | 70 | 59 | x | n
COCCn1c(SCc2ccc(C(=O)OC)o2)nc2cc(Cl)ccc2c1=O | n | n | 94 | 93 | n | n
CCN(CC(=O)Nc1ccc2c(c1)OC(F)(F)O2)Cc1nc2ccccc2c(=O)[nH]1 | n | n | 88 | 92 | n | n
CCCCOC(=O)CCn1[nH]c(=O)c2ccccc2c1=O | n | x | 84 | 92 | x | n
COc1ccc(C(=O)Nc2cc3c(cc2C#N)OCO3)cc1S(=O)(=O)N1CCN(C)CC1 | n | n | n | n | n | n
NC(=O)CNC(=O)[C@@H]1CC2(CC(c3cccc(Br)c3)=NO2)CN1C(=O)c1ccc(Br)cc1 (stereo partly specified) | n | n | n | n | n | n
Cn1c(=O)c2c(nc(N3CCCCC3)n2CCSc2nc3ccccc3o2)n(C)c1=O | x | n | x | x | n | x
Cc1ccc(C(=O)Nc2c3c(nn2C(C)(C)C)CS(=O)(=O)C3)cc1C | n | n | 98.8 | n | n | n
CN(Cc1cccs1)S(=O)(=O)c1cccs1 | n | n | 91.5 | n | n | n
CCc1nc(N2CCN(C(=O)c3ccccc3)CC2)c(C#N)c2c1COC(C)(C)C2 | n | x | 75.1 | 77.1 | x | n
N#CCCn1nc(-c2ccccc2)cc1Nc1ccccc1NC(=O)c1cccs1 | n | x | 97.2 | 95.8 | x | n
COC(=O)[C@H](C)NC(=O)Nc1ccc(Oc2ccccc2)cc1 | n | n | n | n | n | n
O=C(NCC(c1cccnc1)N1CCN(c2ccccc2F)CC1)OCc1ccccc1 (stereo unspecified) | n | n | 91 | 94 | n | n
O=C(NCc1cccnc1)C1CC(=O)N(CCc2ccccc2)C1 (stereo unspecified) | n | n | 80 | n | n | n
